# Measured values published in PubChem BioAssay.
# Calls of active or inactive are those of the source. Unless noted, the rule behind the calls is not given here.
# Experiments:
# [1] = resazurin metabolic signal in HepG2 cells – cell-based, resazurin fluorescence, 24 h, PK04 Diversity Set, profiling panel (AID 1172); settings: HepG2 viability, higher = more signal
# [2] = budding yeast growth changes without added modifier – OD600, strain BY4716, 24 h, basal condition, primary screen (AID 1173); settings: S. cerevisiae BY4716 growth, OD600, 24 h; higher = more signal, called active from +8 up or from −8 down
# [3] = viability profiling in MM1S myeloma cells – cell-based, resazurin fluorescence, basal, 24 h, PK04 Diversity Set, profiling panel (AID 1174); settings: higher = more signal, called active from +8 up or from −8 down;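 note: MM1S multiple myeloma cell line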
# [4] = molecular target: Dihydroorotate dehydrogenase (quinone), mitochondrial (Plasmodium falciparum (isolate 3D7)) (UniProt Q08210); assay: inhibition of P. falciparum DHODH – biochemical, C-terminal His tag, absorbance 600 nm, primary screen (AID 1175); settings: PfDHODH enzyme, DCIP absorbance 600 nm; higher = more signal, called active from +8 up or from −8 down;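 note: recombinant parasite enzyme with a five histidine tag at its C terminus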
# [5] = inhibition of PAO1 biofilm formation – strain PAO1, LB-PBS medium, absorbance 600 nm, primary screen (AID 1176); settings: P. aeruginosa PAO1 growth/biofilm, A600, 12 h; higher = more signal
# [6] = growth modulation of vineyard yeast isolate – strain RM11-1a, OD600, basal, 24 h, primary screen (AID 1177);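 note: cultures grown under basal conditions with no added stressor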; settings: S. cerevisiae RM11-1a growth, OD600, 24 h; higher = more signal, called active from +8 up or from −8 down
# [7] = growth of efflux-deficient E. coli DRC39 – strain DRC39, OD650, 24 h, E. coli filamentation inducers, primary screen (AID 1178);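 note: growth measured as culture turbidity by optical density at 650 nm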; settings: E. coli DRC39 acrAB, higher = more signal, called active from +8 up or from −8 down
# [8] = growth of efflux-deficient E. coli DRC39 – strain DRC39, OD650, 48 h, E. coli filamentation inducers, primary screen (AID 1179);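 note: screen aims at cell division blockers that make cells filament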; settings: E. coli DRC39 delta-acrAB growth, higher = more signal, called active from +8 up or from −8 down
# [9] = viability profiling in RPMI8226 myeloma cells – cell-based, resazurin fluorescence, basal, 24 h, PK04 Diversity Set, profiling panel (AID 1180); settings: higher = more signal;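 note: RPMI8826 multiple myeloma cell line at 5000 cells per well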
# [10] = molecular target: E3 ubiquitin-protein ligase XIAP (Homo sapiens) (UniProt P98170); assay: small molecules binding XIAP protein – biophysical, small-molecule microarray, fluorescence 635 nm, primary screen (AID 1181); settings: higher = more signal;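 note: score merges 667 nm emission and signal to noise over triplicate slides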
# [11] = test system: XIP peptide (Xip251-270) binding; assay: XIP fragment 251-270 binding compounds – biochemical, small-molecule microarray, fluorescence 635/667 nm, 0.1 µg/mL protein, primary screen (AID 1182); settings: fluorescent protein binding, 635 nm, higher = more signal, called active from +8 up or from −8 down
# [12] = test system: XIP peptide (Xip251-270); assay: compounds binding XIP fragment 251-270 – biochemical, small-molecule microarray, fluorescence 635/667 nm, 0.5 µg/mL protein, primary screen (AID 1183); settings: fluorescence 635 nm, higher = more signal
# [13] = blood-stage malaria parasite viability loss – strain 3D7, DAPI fluorescence, 100 nL, primary screen (AID 1184);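 note: parasites grown inside human red blood cells in medium with human serum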; settings: P. falciparum 3D7 growth, 3 d, higher = more signal
# [14] = molecular target: Homeobox protein Hox-A13 (Mus musculus) (UniProt Q62424); assay: disruptors of Hoxa13 oligonucleotide interaction – biochemical, fluorescence polarization, labeled oligonucleotide, primary screen (AID 1185); settings: Hoxa13:DNA binding, 15 min, higher = more signal, called active from +8 up or from −8 down
# [15] = blockers of DNA damage checkpoint Chk1 activation – imaging, HeLa, hydroxyurea, phospho-Chk1 antibody, percent positive cells, primary screen (AID 1186); settings: hydroxyurea-induced phospho-Chk1 immunofluorescence imaging, higher = more signal
# [16] = blockers of DNA damage checkpoint Chk1 activation – imaging, HeLa, hydroxyurea, phospho-Chk1 nuclear intensity, primary screen (AID 1187); settings: hydroxyurea-induced phospho-Chk1 immunofluorescence imaging, higher = more signal
# Dihydroorotate dehydrogenase (quinone), mitochondrial (Plasmodium falciparum (isolate 3D7)), sequence (Q08210 whole entry, looked up): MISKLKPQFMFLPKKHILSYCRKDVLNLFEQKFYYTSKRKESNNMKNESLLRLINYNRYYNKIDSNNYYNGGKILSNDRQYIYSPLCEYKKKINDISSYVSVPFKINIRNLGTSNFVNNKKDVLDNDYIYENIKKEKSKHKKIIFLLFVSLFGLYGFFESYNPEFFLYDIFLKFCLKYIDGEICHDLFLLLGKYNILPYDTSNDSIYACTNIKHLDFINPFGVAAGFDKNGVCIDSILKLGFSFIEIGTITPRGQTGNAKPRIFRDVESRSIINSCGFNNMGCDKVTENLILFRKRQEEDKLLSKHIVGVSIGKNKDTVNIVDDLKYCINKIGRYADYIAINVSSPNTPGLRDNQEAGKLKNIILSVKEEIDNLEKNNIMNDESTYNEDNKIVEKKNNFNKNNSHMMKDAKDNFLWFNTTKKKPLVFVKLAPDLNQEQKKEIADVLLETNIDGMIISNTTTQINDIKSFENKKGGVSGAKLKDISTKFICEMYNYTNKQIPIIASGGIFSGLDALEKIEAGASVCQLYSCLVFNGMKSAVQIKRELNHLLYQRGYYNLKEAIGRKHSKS
# Homeobox protein Hox-A13 (Mus musculus), sequence (Q62424 whole entry, looked up): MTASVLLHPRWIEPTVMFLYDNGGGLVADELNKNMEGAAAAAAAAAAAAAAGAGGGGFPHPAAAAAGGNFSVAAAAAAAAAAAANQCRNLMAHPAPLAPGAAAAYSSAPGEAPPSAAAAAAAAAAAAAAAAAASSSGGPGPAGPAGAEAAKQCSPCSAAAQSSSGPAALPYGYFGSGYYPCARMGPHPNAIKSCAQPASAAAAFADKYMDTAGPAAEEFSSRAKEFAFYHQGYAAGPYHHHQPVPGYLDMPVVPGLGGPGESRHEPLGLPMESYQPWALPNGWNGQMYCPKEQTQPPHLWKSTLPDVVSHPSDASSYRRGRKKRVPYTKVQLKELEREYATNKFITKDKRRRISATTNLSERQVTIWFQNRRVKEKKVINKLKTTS
# E3 ubiquitin-protein ligase XIAP (Homo sapiens), sequence (P98170 whole entry, looked up, the tested form may be a part): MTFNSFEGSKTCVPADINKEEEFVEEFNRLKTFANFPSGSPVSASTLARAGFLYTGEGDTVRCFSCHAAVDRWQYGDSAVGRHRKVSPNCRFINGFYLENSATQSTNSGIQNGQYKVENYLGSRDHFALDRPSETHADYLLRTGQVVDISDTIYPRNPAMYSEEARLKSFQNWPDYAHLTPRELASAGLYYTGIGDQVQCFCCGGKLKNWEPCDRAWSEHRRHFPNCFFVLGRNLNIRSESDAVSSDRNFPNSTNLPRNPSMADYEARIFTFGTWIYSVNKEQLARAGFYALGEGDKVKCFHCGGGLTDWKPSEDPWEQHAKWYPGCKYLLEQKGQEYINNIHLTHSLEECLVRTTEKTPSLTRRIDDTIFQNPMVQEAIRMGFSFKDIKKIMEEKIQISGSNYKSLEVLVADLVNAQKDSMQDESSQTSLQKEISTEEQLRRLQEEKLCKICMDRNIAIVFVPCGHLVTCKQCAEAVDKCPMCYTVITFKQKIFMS
SMILES,z-score [1],z-score [2],z-score [3],composite z-score [4],z-score [5],z-score [6],z-score [7],z-score [8],z-score [9],composite z-score [10],composite z-score [11],composite z-score [12],z-score [13],z-score [14],z-score [15],z-score [16]
COCCCNC(=O)[C@@]1(CCS(=O)(=O)c2ccccc2)N=C(c2ccc(OCCCO)cc2)O[C@H]1c1ccccc1N=[N+]=[N-],0.531,-0.865 (inactive),-0.368 (inactive),-0.396 (inactive),-0.385 (inactive),-0.488 (inactive),1.28 (inactive),0.863 (inactive),-0.264,-0.005,1.26 (inactive),0.839,-2.72,-3.94 (inactive),-0.662 (inactive),-0.624 (inactive)
CC(C)=CCCC(C)=CC(O)C1C=CC2C(=O)N(c3ccccc3)C(=O)C2N1Nc1ccc(C(C)C)cc1 (stereo not given),-0.307,0.125 (inactive),-0.862 (inactive),0.484 (inactive),0.0616 (inactive),1.47 (inactive),-0.427 (inactive),-0.306 (inactive),-0.463,-0.0382,0.365 (inactive),0.305,-0.25,-2.82 (inactive),0.342 (inactive),0.0288 (inactive)
[N-]=[N+]=Nc1ccccc1[C@H]1OC(c2ccc(OCCCO)cc2)=N[C@@]1(Cc1ccccc1)C(=O)N1CCOCC1,-1.28,-1.33 (inactive),-2.81 (inactive),0.396 (inactive),0.948 (inactive),0.711 (inactive),0.226 (inactive),-0.927 (inactive),-4.56,-0.0917,2.73 (inactive),0.816,-2.19,-3.84 (inactive),-0.0747 (inactive),0.0969 (inactive)
C=C(C(=O)CC[C@H](OC(C)=O)c1ccccc1OCCO)C(C)C,-1.64,-18.4 (active),-1 (inactive),-9.12 (active),-0.493 (inactive),-22.2 (active),-0.587 (inactive),-0.573 (inactive),-1.62,0.42,-0.571 (inactive),0.332,-2.09,-0.163 (inactive),-0.145 (inactive),-0.0797 (inactive)
NC(=O)[C@@]1(Cc2ccccc2)N=C(c2ccc(OCCCO)cc2)O[C@H]1c1ccccc1,-0.815,-1.05 (inactive),0.597 (inactive),0.842 (inactive),0.466 (inactive),-0.541 (inactive),1.54 (inactive),0.915 (inactive),-0.0693,0.225,1.08 (inactive),-0.41,-0.689,-5.07 (inactive),-0.18 (inactive),0.135 (inactive)
C=CCOC(=O)[C@H]1[C@@H]2C(=O)O[C@@H](c3ccccc3)[C@@H](c3ccccc3)N2[C@@H](c2ccc(OCCOC(=O)[C@@H]3C[C@@H]4C(=O)N5CCC[C@H]5C(=O)N4[C@@H]3c3cccc(OCCO)c3)cc2)[C@]12C(=O)Nc1ccc(I)cc12,-0.536,0.509 (inactive),-0.424 (inactive),-0.49 (inactive),3.85 (inactive),1.29 (inactive),0.021 (inactive),-0.0471 (inactive),-0.442,-0.0203,0.108 (inactive),0.792,-1.66,2.03 (inactive),0.351 (inactive),0.557 (inactive)
OCC1C=C(/C=C/c2ccccc2)CN1Cc1ccccc1Br (stereo not given),0.233,-9.92 (active),-0.813 (inactive),-0.0313 (inactive),-0.0461 (inactive),-0.877 (inactive),1.79 (inactive),0.183 (inactive),-0.589,-0.122,1.74 (inactive),0.698,-0.982,-2.19 (inactive),-0.449 (inactive),-0.283 (inactive)
C=C(/C(=C/C[C@H](OC(C)=O)c1ccc(OCCO)cc1)c1cc(C(=O)OC)ccc1OC)C(C)C,1.5,-0.962 (inactive),0.012 (inactive),-0.858 (inactive),0.613 (inactive),-0.0571 (inactive),0.483 (inactive),0.232 (inactive),0.0628,-0.307,0.537 (inactive),0.808,-2.9,-3.69 (inactive),0.418 (inactive),1.29 (inactive)
CN1CCC(CCCO)=CC1c1cccs1 (stereo not given),-0.34,-0.158 (inactive),-0.838 (inactive),-0.404 (inactive),-0.377 (inactive),-0.842 (inactive),0.212 (inactive),0.0999 (inactive),-0.707,-0.319,0.912 (inactive),-1,0.896,-4.21 (inactive),1.02 (inactive),0.692 (inactive)
CS(=O)(=O)CCOC(=O)C1=CC(CCCO)=CC(C2CC2)N(Cc2cc3c(cc2Br)OCO3)C=C1C(=O)OCCS(C)(=O)=O (stereo not given),0.0423,-2.22 (inactive),-0.134 (inactive),-1.5 (inactive),0.118 (inactive),0.37 (inactive),1.17 (inactive),0.892 (inactive),-0.0822,0.448,0.389 (inactive),-0.111,-2.58,-5.51 (inactive),-1.19 (inactive),-0.295 (inactive)
